Source: the supplement of paper PMC8728848
This is one part of a sample in which the strongest signals are shown more often than they occur.

Columns and labels:
Test in all cases: glycan array binding signal (z-score within array); higher = stronger binding
Details in all cases: glycan notation: IUPAC condensed, linker removed
[1] = biological target: Fuc(a1-2)Gal(b1-3)GalNAc(a1-3)[Fuc(a1-2)]Gal(b1-4)GlcNAc
How it was run: (§1)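 Glycan array binding is given as a within-array Z-score, which can be read as non-binding when negative. The arrays, 3228 of them, came from the Consortium for Functional Glycomics database and were retained only where the protein sequence was available. Z-scores were averaged across arrays of the same protein sequence at different concentrations or buffers and across linkers.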

[2] = biological target: Fuc(a1-2)Gal(b1-3)GlcNAc
How it was run: as §1

[3] = biological target: Fuc(a1-2)Gal(b1-3)GlcNAc(b1-2)Man(a1-3)[Fuc(a1-2)Gal(b1-3)GlcNAc(b1-2)Man(a1-6)]Man(b1-4)GlcNAc(b1-4)GlcNAc
How it was run: as §1

[4] = biological target: Fuc(a1-2)Gal(b1-3)GlcNAc(b1-3)[Gal(b1-4)GlcNAc(b1-6)]Gal(b1-4)Glc
How it was run: as §1

[5] = biological target: Fuc(a1-2)Gal(b1-3)GlcNAc6S
How it was run: as §1

[6] = biological target: Fuc(a1-2)Gal(b1-4)GlcNAc(b1-2)Man(a1-3)[Fuc(a1-2)Gal(b1-4)GlcNAc(b1-2)Man(a1-6)]Man(b1-4)GlcNAc(b1-4)GlcNAc
How it was run: as §1

[7] = biological target: Fuc(a1-2)[Gal(a1-3)]Gal(b1-3)GlcNAc(b1-3)GalNAc
How it was run: as §1

[8] = biological target: Fuc(a1-2)[Gal(a1-3)]Gal(b1-4)GlcNAc(b1-2)Man(a1-3)[Fuc(a1-2)[Gal(a1-3)]Gal(b1-4)GlcNAc(b1-2)Man(a1-6)]Man(b1-4)GlcNAc(b1-4)GlcNAc
How it was run: as §1

[9] = biological target: Fuc(a1-2)[GalNAc(a1-3)]Gal(b1-4)GlcNAc(b1-6)GalNAc
How it was run: as §1

[10] = biological target: Fuc(a1-3)[Gal(b1-4)]GlcNAc
How it was run: as §1

[11] = biological target: Gal(a1-3)Gal(b1-4)GlcNAc(b1-2)Man
How it was run: as §1

[12] = biological target: Gal(a1-4)Gal(b1-3)GlcNAc(b1-2)Man(a1-3)[Gal(a1-4)Gal(b1-3)GlcNAc(b1-2)Man(a1-6)]Man(b1-4)GlcNAc(b1-4)GlcNAc
How it was run: as §1

[13] = biological target: Gal(a1-4)GlcNAc
How it was run: as §1

[14] = biological target: Gal(b1-3)Gal(b1-4)GlcNAc
How it was run: as §1

[15] = biological target: Gal(b1-3)GlcNAc(b1-3)Gal(b1-4)GlcNAc(b1-2)[Gal(b1-3)GlcNAc(b1-3)Gal(b1-4)GlcNAc(b1-6)]Man(a1-6)[Gal(b1-3)GlcNAc(b1-3)Gal(b1-4)GlcNAc(b1-2)Man(a1-3)]Man(b1-4)GlcNAc(b1-4)[Fuc(a1-6)]GlcNAc
How it was run: as §1

[16] = biological target: Gal(b1-3)[Fuc(a1-4)]GlcNAc(b1-2)Man(a1-3)[Gal(b1-3)[Fuc(a1-4)]GlcNAc(b1-2)Man(a1-6)]Man(b1-4)GlcNAc(b1-4)[Fuc(a1-6)]GlcNAc
How it was run: as §1

[17] = biological target: Gal(b1-4)Glc
How it was run: as §1

[18] = biological target: Gal(b1-4)GlcNAc(b1-3)Gal(b1-3)GalNAc
How it was run: as §1

[19] = biological target: Gal(b1-4)GlcNAc(b1-3)Gal(b1-3)GlcNAc
How it was run: as §1

[20] = biological target: Gal(b1-4)GlcNAc(b1-3)Gal(b1-4)GlcNAc(b1-3)Gal(b1-4)GlcNAc(b1-2)Man(a1-3)[Gal(b1-4)GlcNAc(b1-3)Gal(b1-4)GlcNAc(b1-3)Gal(b1-4)GlcNAc(b1-2)Man(a1-6)]Man(b1-4)GlcNAc(b1-4)[Fuc(a1-6)]GlcNAc
How it was run: as §1

[21] = biological target: Gal(b1-4)GlcNAc(b1-3)Gal(b1-4)GlcNAc(b1-3)Gal(b1-4)GlcNAc(b1-2)[Gal(b1-4)GlcNAc(b1-3)Gal(b1-4)GlcNAc(b1-3)Gal(b1-4)GlcNAc(b1-6)]Man(a1-6)[Gal(b1-4)GlcNAc(b1-3)Gal(b1-4)GlcNAc(b1-3)Gal(b1-4)GlcNAc(b1-2)Man(a1-3)]Man(b1-4)GlcNAc(b1-4)[Fuc(a1-6)]GlcNAc
How it was run: as §1

[22] = biological target: Gal(b1-4)GlcNAc(b1-3)Gal(b1-4)GlcNAc(b1-3)Gal(b1-4)GlcNAc(b1-3)Gal(b1-4)GlcNAc(b1-3)Gal(b1-4)GlcNAc(b1-2)[Gal(b1-4)GlcNAc(b1-3)Gal(b1-4)GlcNAc(b1-3)Gal(b1-4)GlcNAc(b1-3)Gal(b1-4)GlcNAc(b1-3)Gal(b1-4)GlcNAc(b1-6)]Man(a1-6)[Gal(b1-4)GlcNAc(b1-3)Gal(b1-4)GlcNAc(b1-3)Gal(b1-4)GlcNAc(b1-3)Gal(b1-4)GlcNAc(b1-3)Gal(b1-4)GlcNAc(b1-2)Man(a1-3)]Man(b1-4)GlcNAc(b1-4)[Fuc(a1-6)]GlcNAc
How it was run: as §1

[23] = biological target: Gal4S(b1-4)GlcNAc
How it was run: as §1

[24] = biological target: Gal6P(b1-4)GlcNAc
How it was run: as §1

[25] = biological target: Gal6S(b1-3)GlcNAc6S
How it was run: as §1

[26] = biological target: GalNAc(b1-6)GalNAc
How it was run: as §1

[27] = biological target: GalNAc6S(b1-4)GlcNAc
How it was run: as §1

B1: Nc3LysM-2 (protein)
chain: AHVLQARQSVSCDFATAANTGDTCASFAAAWGITEAAFAKLNPGVSCPGNLIAGSEYCVIGTVSTGAPTTTKAATTSTTPPTTTTTTKATTLSTSTTSVSPTGPSPQMPSITSTCNKFYQVQSGDGCWSIEQAQGVSASDFMAWNKAVDAQCDNLWLGYYVCVGVKGGSSPPPTTTTKPASSSAPTPQMPNTVSNCKKFHKVVSGDGCWAIEQAAGISASDFAKWNPYVDAACDNLWLGYYVCIGV
- glycan array binding signal (z-score) [1]: -0.746
- glycan array binding signal (z-score) [2]: 0.966
- glycan array binding signal (z-score) [3]: -0.335
- glycan array binding signal (z-score) [4]: 0.735
- glycan array binding signal (z-score) [5]: -1.29
- glycan array binding signal (z-score) [6]: 2.21
- glycan array binding signal (z-score) [7]: -0.745
- glycan array binding signal (z-score) [8]: 2.78
- glycan array binding signal (z-score) [9]: -1.2
- glycan array binding signal (z-score) [10]: -0.073
- glycan array binding signal (z-score) [11]: -0.456
- glycan array binding signal (z-score) [12]: -0.185
- glycan array binding signal (z-score) [13]: 0.991
- glycan array binding signal (z-score) [14]: -0.043
- glycan array binding signal (z-score) [15]: 2.73
- glycan array binding signal (z-score) [16]: 0.856
- glycan array binding signal (z-score) [17]: -0.252
- glycan array binding signal (z-score) [18]: -1.18
- glycan array binding signal (z-score) [19]: 0.13
- glycan array binding signal (z-score) [20]: 2.69
- glycan array binding signal (z-score) [21]: 5.8
- glycan array binding signal (z-score) [22]: 2.29
- glycan array binding signal (z-score) [23]: -1.15
- glycan array binding signal (z-score) [24]: -0.044
- glycan array binding signal (z-score) [25]: -1.34
- glycan array binding signal (z-score) [26]: 0.877
- glycan array binding signal (z-score) [27]: 0.893
